Source: the supplement of paper PMC10849652
Of roughly 7,900 targets only a part is listed; those with a hit were picked by preference. About 0.6% of all pairs of compound and target were hits.

How the values were obtained:
Experiment in all cases: log2 fold change, soluble protein after heating vs DMSO (PISA); higher = thermal stabilisation; K562 cells, 10 uM, 30 min; active = over 0.2 and 3.5 SD of the protein, either way, in both replicates (recomputed)
[1] = compound: CC1=C(C=C(C=C1)NC(=O)C2=CC(=CC=C2)C(C)(C)C#N)NC3=CC4=C(C=C3)N=CN(C4=O)C
How it was run: (§1)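 Soluble protein was defined as the supernatant after 21,000xg for 90 min. It came from K562 cells at 2×10^6 cells/mL given 10 μM compound for 30 min, heated in aliquots for 3 min across 48°C-58°C, pooled, and extracted in PBS with 0.5% NP-40 at 4°C, and was quantified by TMTpro 16plex LC-MS/MS with equalised channel sums. Thermal stability against control samples, from duplicates, is reported as log2 fold change.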

[2] = compound: CC1=C(C=C(C=C1)NC(=O)C2=CC(=CC=C2)N(C)C)NC(=O)C3=CC=C(C=C3)O
How it was run: as §1

[3] = compound: CC1=CC=C(C=C1)SC2=C3C=C(SC3=CN=C2)C(=O)N
How it was run: as §1

[4] = compound: CC1=NC(=CC=C1)C2=C(N=C(N2)C(C)(C)C)C3=CC4=NC=CN=C4C=C3
How it was run: as §1

[5] = compound: CCCCN(Cc1ccc(C(=O)NO)cc1)C(=O)Nc1ccccc1 [Nexturastat A]
How it was run: as §1

[6] = compound: CCCS(=O)(=O)Nc1ccc(F)c(C(=O)c2c[nH]c3ncc(-c4ccc(Cl)cc4)cc23)c1F [vemurafenib]
How it was run: as §1

[7] = compound: CCCS(=O)(=O)Nc1ccc(F)c(C(=O)c2c[nH]c3ncc(Cl)cc23)c1F
How it was run: as §1

[8] = compound: CCCc1cc(C)[nH]c(=O)c1CNC(=O)c1cc(-c2ccnc(N3CCN(C)CC3)c2)cc2c1cnn2C(C)C
How it was run: as §1

[9] = compound: CCN(CC)Cc1ccc2cc(COC(=O)Nc3ccc(C(=O)NO)cc3)ccc2c1 [givinostat]
How it was run: as §1

[10] = compound: CCN(CCCOc1ccc2c(Nc3cc(CC(=O)Nc4cccc(F)c4)[nH]n3)ncnc2c1)CCOP(=O)(O)O [barasertib]
How it was run: as §1

Measured: log2 fold change

RPS3A (UniProt D6R9B6)
inactive: [1] -0.199

RBM12 (UniProt Q9NTZ6)
UniProt Q9NTZ6, sequence (Q9NTZ6 whole entry, looked up): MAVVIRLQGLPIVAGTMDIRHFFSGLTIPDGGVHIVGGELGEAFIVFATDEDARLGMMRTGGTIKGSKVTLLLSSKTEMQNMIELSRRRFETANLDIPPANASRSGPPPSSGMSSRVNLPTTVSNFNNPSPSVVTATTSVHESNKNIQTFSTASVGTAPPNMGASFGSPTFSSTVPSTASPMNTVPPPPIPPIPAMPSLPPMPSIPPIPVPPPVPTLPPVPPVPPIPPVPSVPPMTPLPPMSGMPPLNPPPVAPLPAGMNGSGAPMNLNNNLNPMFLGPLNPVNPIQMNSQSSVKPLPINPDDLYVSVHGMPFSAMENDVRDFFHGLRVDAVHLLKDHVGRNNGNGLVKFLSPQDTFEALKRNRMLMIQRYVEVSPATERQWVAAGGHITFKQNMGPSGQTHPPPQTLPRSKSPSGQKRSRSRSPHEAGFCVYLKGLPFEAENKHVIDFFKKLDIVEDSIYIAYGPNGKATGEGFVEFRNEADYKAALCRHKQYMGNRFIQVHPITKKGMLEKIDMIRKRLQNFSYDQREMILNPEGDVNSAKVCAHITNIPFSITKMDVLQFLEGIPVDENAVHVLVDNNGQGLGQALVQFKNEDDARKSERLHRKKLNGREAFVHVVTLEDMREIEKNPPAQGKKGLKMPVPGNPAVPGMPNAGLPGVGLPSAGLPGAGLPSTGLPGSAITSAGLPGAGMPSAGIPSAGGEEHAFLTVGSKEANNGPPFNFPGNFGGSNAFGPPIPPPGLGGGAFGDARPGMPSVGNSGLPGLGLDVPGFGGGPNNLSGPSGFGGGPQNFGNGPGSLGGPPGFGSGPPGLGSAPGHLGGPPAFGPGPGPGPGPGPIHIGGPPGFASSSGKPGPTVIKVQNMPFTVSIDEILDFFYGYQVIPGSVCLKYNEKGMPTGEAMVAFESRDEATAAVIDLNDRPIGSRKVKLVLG
inactive: [1] 0.016 | [2] -0.101 | [3] 0.057 | [4] 0.116 | [5] -0.085 | [6] 0.058 | [7] 0.136 | [8] 0.008 | [9] 0.062 | [10] 0.122

SEH1L isoform 1 (UniProt Q96EE3)
inactive: [1] -0.004 | [2] 0.015 | [3] 0.005 | [4] -0.019 | [5] 0.011 | [6] 0.005 | [7] 0.048 | [8] -0.033 | [9] 0.005 | [10] 0.008

SAFB2 (UniProt Q14151)
inactive: [1] 0.011 | [2] 0.068 | [3] -0.024 | [4] 0.011 | [5] 0.203 | [6] -0.048 | [7] -0.038 | [8] 0.097 | [9] -0.011 | [10] -0.029

RNPS1 (UniProt Q15287)
UniProt Q15287, sequence (Q15287 whole entry, looked up): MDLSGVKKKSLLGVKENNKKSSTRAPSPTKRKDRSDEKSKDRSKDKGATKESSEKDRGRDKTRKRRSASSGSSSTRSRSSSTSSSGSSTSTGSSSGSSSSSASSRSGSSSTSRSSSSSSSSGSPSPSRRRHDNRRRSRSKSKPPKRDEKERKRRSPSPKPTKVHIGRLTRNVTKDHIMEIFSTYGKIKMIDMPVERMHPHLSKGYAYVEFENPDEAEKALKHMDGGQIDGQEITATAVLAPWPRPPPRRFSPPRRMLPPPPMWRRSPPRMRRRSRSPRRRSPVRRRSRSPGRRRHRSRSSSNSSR
inactive: [1] -0.043 | [2] 0.015 | [3] 0.017 | [4] 0.031 | [5] 0.245 | [6] -0.001 | [7] -0.033 | [8] -0.024 | [9] 0.071 | [10] 0.015

SENP6 (UniProt Q9GZR1)
inactive: [1] -0.048 | [2] -0.006 | [3] 0.037 | [4] -0.007 | [5] 0.247 | [6] -0.028 | [7] -0.01 | [8] 0.077 | [9] 0.057 | [10] -0.026

SGPL1 (UniProt O95470)
inactive: [1] -0.036 | [2] -0.056 | [3] 0.014 | [4] -0.054 | [5] 0.031 | [6] 0.033 | [7] -0.036 | [8] 0.074 | [9] -0.035 | [10] 0.051

RARS2 (UniProt Q5T160)
inactive: [1] 0.018 | [2] 0.033 | [3] 0.056 | [4] 0.029 | [5] -0.027 | [6] 0.019 | [7] 0.05 | [8] -0.014 | [9] -0.037 | [10] 0.017

RAB9A (UniProt P51151)
inactive: [1] 0.036 | [2] 0.033 | [3] 0.017 | [4] 0.018 | [5] 0.017 | [6] -0.012 | [7] -0.024 | [8] 0.003 | [9] 0.054 | [10] -0.011

RBM22 (UniProt Q9NW64)
UniProt Q9NW64, sequence (Q9NW64 whole entry, looked up): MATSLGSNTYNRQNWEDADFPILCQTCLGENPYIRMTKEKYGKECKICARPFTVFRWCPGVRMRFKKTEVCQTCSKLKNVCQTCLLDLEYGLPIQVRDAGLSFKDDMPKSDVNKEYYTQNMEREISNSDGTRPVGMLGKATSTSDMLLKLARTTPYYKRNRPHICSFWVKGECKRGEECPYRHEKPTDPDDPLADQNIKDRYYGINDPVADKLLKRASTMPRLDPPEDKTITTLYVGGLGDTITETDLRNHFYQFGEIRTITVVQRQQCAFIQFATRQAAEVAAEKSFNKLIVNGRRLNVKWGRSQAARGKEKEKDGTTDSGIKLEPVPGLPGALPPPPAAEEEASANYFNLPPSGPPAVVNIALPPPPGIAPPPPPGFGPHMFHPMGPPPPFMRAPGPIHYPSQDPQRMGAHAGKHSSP
inactive: [1] -0.049 | [2] 0.031 | [3] -0.056 | [4] -0.014 | [5] 0.052 | [6] 0.003 | [7] -0.004 | [8] -0.038 | [9] 0.018 | [10] -0.006

RSL1D1 (UniProt O76021)
inactive: [1] -0.019 | [2] 0.039 | [3] -0.155 | [4] -0.148 | [5] 0.256 | [6] -0.126 | [7] -0.137 | [8] 0.15 | [9] 0.087 | [10] -0.167

SCG3 (UniProt Q8WXD2)
inactive: [1] 0.134 | [2] -0.105 | [3] -0.011 | [4] -0.05 | [5] -0.071 | [6] 0.027 | [7] -0.041 | [8] 0.11 | [9] -0.043 | [10] 0.013

RCC1 isoform 2 (UniProt P18754)
inactive: [1] 0.197 | [2] -0.129 | [3] 0.073 | [4] 0.055 | [5] -0.027 | [6] 0.13 | [7] 0.104 | [8] 0.111 | [9] 0.087 | [10] 0.053

RHOA (UniProt P61586)
inactive: [1] 0.015 | [2] -0.073 | [3] 0.047 | [4] 0.061 | [5] 0.039 | [6] -0.042 | [7] 0.074 | [8] 0.145 | [9] -0.032 | [10] 0.026

RDH10 (UniProt Q8IZV5)
inactive: [1] 0.004 | [2] -0.034 | [3] 0.047 | [4] -0.055 | [5] -0.107 | [6] -0.016 | [7] -0.058 | [8] -0.043 | [9] -0.091 | [10] 0.011

RPS20 isoform 2 (UniProt P60866)
inactive: [1] 0.056 | [2] 0.021 | [3] -0.049 | [4] -0.077 | [5] 0.112 | [6] -0.117 | [7] -0.068 | [8] 0.008 | [9] -0.032 | [10] -0.063

SETMAR (UniProt Q53H47)
UniProt Q53H47, sequence (Q53H47 whole entry, looked up): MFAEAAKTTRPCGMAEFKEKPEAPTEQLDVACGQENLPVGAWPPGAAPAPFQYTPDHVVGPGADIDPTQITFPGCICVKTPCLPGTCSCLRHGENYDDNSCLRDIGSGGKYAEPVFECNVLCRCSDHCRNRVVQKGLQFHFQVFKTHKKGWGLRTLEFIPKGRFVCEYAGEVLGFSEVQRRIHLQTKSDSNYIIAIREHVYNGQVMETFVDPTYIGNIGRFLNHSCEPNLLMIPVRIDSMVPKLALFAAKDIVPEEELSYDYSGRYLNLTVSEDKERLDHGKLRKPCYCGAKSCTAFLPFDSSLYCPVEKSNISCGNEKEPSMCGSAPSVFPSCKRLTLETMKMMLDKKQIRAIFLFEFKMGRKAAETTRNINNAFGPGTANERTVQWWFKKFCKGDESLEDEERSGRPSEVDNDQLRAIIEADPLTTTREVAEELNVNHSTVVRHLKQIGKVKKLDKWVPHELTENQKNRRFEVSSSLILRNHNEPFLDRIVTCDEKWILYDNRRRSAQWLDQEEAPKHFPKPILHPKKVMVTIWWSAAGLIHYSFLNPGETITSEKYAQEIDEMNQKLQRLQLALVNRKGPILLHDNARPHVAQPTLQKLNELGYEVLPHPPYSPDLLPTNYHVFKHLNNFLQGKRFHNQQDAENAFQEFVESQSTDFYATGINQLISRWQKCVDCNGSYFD
inactive: [1] 0.128 | [2] 0.061 | [3] -0.023 | [4] -0.049 | [5] -0.041 | [6] 0.018 | [7] 0.021 | [8] 0.01 | [9] -0.036 | [10] 0.051

SLBP (UniProt Q14493)
UniProt Q14493, sequence (Q14493 whole entry, looked up): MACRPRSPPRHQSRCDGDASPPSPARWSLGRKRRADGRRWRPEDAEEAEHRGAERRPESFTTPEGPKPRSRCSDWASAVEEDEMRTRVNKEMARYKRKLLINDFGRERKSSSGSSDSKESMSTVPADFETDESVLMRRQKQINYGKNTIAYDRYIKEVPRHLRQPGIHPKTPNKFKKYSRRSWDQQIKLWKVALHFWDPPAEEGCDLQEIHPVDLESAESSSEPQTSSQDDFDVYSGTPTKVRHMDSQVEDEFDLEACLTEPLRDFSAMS
inactive: [1] -0.012 | [2] -0.08 | [3] 0.019 | [4] 0.099 | [5] -0.218 | [6] 0.028 | [7] 0.057 | [8] 0.024 | [9] 0.055 | [10] 0.06

SCAF8 isoform 2 (UniProt Q9UPN6)
UniProt Q9UPN6, sequence (Q9UPN6 whole entry, looked up): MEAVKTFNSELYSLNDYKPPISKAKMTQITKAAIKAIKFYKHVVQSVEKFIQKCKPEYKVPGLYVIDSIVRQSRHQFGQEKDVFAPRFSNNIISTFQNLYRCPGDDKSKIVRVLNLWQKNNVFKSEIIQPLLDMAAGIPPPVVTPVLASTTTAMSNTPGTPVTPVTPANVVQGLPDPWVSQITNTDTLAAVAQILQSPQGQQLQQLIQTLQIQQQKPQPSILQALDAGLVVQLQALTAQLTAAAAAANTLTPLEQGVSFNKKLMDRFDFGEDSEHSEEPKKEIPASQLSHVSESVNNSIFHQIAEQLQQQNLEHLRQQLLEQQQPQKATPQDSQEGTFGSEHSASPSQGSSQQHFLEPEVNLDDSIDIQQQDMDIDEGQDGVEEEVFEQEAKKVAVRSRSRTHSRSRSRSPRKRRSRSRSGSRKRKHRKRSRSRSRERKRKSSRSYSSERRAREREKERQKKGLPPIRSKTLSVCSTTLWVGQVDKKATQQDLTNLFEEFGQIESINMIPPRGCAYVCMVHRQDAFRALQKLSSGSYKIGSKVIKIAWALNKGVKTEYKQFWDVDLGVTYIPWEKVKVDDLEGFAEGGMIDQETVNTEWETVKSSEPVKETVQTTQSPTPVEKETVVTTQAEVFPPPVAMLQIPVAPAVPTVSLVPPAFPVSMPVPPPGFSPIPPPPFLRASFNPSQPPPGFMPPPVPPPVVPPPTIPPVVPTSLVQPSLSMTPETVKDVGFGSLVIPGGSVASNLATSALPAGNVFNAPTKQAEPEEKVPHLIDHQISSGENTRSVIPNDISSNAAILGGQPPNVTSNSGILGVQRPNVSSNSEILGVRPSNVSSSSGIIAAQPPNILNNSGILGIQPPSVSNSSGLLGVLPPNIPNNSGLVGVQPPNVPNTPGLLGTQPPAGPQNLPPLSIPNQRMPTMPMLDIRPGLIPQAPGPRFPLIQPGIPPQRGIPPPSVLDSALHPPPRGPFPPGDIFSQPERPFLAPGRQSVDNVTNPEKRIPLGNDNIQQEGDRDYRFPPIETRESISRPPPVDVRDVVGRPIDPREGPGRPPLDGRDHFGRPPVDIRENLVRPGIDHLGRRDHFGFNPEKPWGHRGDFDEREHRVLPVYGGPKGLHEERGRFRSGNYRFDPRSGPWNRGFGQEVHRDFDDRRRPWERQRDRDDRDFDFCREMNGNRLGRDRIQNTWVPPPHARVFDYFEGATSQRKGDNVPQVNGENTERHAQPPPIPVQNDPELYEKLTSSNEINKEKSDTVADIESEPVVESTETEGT
inactive: [1] 0.048 | [2] 0.002 | [3] -0.03 | [4] 0.076 | [5] 0 | [6] -0.001 | [7] 0.004 | [8] -0.013 | [9] 0.038 | [10] 0.067

SCO2 (UniProt O43819)
active: [1] -0.487
inactive: [2] -0.079 | [3] 0.029 | [4] -0.003 | [5] 0.269 | [6] 0.05 | [7] 0.029 | [8] 0.059 | [9] 0.03 | [10] 0.153

RRAGB (UniProt Q5VZM2)
UniProt Q5VZM2, sequence (Q5VZM2 whole entry, looked up): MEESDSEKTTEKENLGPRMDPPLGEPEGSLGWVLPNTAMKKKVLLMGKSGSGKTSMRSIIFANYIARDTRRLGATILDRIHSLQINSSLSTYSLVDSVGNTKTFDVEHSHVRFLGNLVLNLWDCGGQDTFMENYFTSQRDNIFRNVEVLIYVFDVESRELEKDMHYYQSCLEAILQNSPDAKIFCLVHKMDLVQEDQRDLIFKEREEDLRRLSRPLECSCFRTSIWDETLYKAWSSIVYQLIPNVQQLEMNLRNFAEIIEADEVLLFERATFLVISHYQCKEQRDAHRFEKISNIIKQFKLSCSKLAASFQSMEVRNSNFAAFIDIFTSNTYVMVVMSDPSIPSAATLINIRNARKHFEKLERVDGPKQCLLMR
inactive: [1] 0.013 | [2] 0.018 | [3] 0.011 | [4] -0.01 | [5] -0.071 | [6] 0.001 | [7] 0.028 | [8] -0.023 | [9] -0.044 | [10] -0.004

RPL38 (UniProt P63173)
inactive: [1] 0.032 | [2] 0.017 | [3] -0.038 | [4] -0.045 | [5] 0.075 | [6] -0.003 | [7] 0.006 | [8] 0.069 | [9] -0.054 | [10] -0.025

RFC3 (UniProt P40938)
inactive: [1] -0.003 | [2] -0.031 | [3] 0.05 | [4] 0.058 | [5] -0.032 | [6] 0.048 | [7] 0.101 | [8] 0 | [9] -0.007 | [10] -0.011

RPP14 (UniProt O95059)
inactive: [1] 0.086 | [2] 0.01 | [3] -0.031 | [4] -0.015 | [5] 0.129 | [6] -0.004 | [7] 0.004 | [8] -0.037 | [9] -0.116 | [10] -0.087

RTF2 (UniProt Q9BY42)
inactive: [1] 0 | [2] -0.028 | [3] 0.019 | [4] 0.04 | [5] 0.004 | [6] 0.129 | [7] 0.044 | [8] -0.019 | [9] 0.017 | [10] 0.072

RHOXF2 (UniProt Q9BQY4)
UniProt Q9BQY4, sequence (Q9BQY4 whole entry, looked up): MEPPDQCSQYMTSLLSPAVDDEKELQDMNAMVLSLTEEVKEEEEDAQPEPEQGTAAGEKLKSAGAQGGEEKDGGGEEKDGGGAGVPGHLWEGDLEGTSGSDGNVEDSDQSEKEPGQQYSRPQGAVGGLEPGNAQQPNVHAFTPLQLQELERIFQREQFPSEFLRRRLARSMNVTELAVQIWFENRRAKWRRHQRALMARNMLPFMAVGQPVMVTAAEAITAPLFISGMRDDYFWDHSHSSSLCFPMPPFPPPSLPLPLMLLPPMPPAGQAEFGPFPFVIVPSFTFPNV
inactive: [1] -0.03 | [2] 0.034 | [3] -0.037 | [4] 0.021 | [5] 0.083 | [6] -0.015 | [7] 0.012 | [8] -0.024 | [9] 0.05 | [10] 0.033

SEPTIN5 (UniProt Q99719)
inactive: [1] 0.026 | [2] 0 | [3] 0.007 | [4] 0.003 | [5] -0.06 | [6] -0.015 | [7] -0.015 | [8] 0.104 | [9] -0.006 | [10] -0.013

RPTOR (UniProt Q8N122)
inactive: [1] 0.009 | [2] 0.019 | [3] 0.027 | [4] 0.025 | [5] -0.018 | [6] 0.017 | [7] 0.09 | [8] 0.012 | [9] -0.007 | [10] -0.007

RB1 (UniProt P06400)
inactive: [1] 0.016 | [2] -0.011 | [3] 0.034 | [4] 0.003 | [5] -0.1 | [6] -0.01 | [7] -0.008 | [8] -0.026 | [9] -0.02 | [10] -0.004

SCPEP1 (UniProt Q9HB40)
UniProt Q9HB40, sequence (Q9HB40 whole entry, looked up): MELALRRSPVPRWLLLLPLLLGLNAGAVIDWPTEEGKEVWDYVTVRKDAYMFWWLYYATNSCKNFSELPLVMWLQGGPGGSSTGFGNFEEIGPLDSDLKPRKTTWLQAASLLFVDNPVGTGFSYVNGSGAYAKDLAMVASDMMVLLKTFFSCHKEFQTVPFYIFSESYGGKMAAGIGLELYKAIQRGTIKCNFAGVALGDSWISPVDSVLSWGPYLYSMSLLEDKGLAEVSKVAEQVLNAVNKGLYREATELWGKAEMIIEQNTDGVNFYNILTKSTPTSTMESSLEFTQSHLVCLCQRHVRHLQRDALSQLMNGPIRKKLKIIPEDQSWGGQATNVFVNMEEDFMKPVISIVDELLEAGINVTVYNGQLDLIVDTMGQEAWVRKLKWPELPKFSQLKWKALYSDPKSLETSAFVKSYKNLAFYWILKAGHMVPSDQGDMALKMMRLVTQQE
inactive: [1] -0.003 | [2] 0.016 | [3] 0.05 | [4] 0.022 | [5] -0.035 | [6] 0.002 | [7] 0.013 | [8] -0.028 | [9] -0.031 | [10] 0.012
